From PubChem
JMJD2A Tudor – blocks the human JMJD2A Tudor domain; 390,000 tested, 4.4% active; Potency, µM (highest dose often 114 µM), for the others: at the top dose activity change, negative = inhibition, most hits filed as inhibitors; O75164; AlphaScreen JMJD2A-Tudor / H3K4me3 peptide binding; AID 504339; note: % is set by controls: 0 for no effect and ±100 for the full control effect; nearly all actives have a fitted effect of over 50% in size
Sfp PPTase inh – Sfp phosphopantetheinyl transferase inhibition. Potency, µM, inactives show largest response in the series, negative = inhibition, actives largely listed as inhibitors. Q9F4F7. Biochemical Sfp PPTase activity, qHTS. 310,000 tested, 3.5% active. AID 1490;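 note: the enzyme is Sfp with the accession as filed and its product quenches rhodamine fluorescence; 0% = enzyme reaction without inhibitor and -100% = no enzyme wells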
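With Hepes-Na pH 7.6 buffer containing 10 mM MgCl2, Sfp (15 nM) modified BHQ-2-YbbR (12.5 uM) using rhodamine-CoA (5 uM). Two reads 30 minutes apart at 525/598 nm yielded each well's rate.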
BAZ2B block – BAZ2B (human) inhibition; Q9UIF8; AlphaScreen BAZ2B-H3K14Ac peptide displacement; Potency, µM (titrated, usually from 114 µM), for the others: at the highest dose activity change, negative = inhibition, actives largely listed as inhibitors; 360,000 tested, 4.4% active; note: % is set by controls: 0 for no effect and ±100 for the full control effect; nearly all actives have a fitted effect of over 60% in size
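BAZ2B 50 nM plus b-H3(5-23)K14Ac 50 nM, PBS pH 7.4/0.01% Tween-20, 30 min RT; compound added (max 110 uM), 30 min RT; streptavidin donor/Ni-chelate acceptor beads 10 ug/mL final, 20 min dark; AlphaScreen read.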
G9a block – inhibitors of human histone lysine methyltransferase G9a; Q96KQ7; G9a H3K9 monomethylation, AlphaScreen, 2 h; Potency, µM (top dose mostly 102 µM), for the others: top-dose activity, negative = inhibition, hits mostly inhibitors; 350,000 tested, 8.8% active; AID 504332; note: % is set by controls: 0 for no effect and ±100 for the full control effect; nearly all actives have a fitted effect of over 75% in size
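Enzyme 20 nM + cpd, 15 min RT; add b-H3K9 pep 500 nM / SAM 20 uM; 2 h RT; anti-H3K9me1 Ab 0.5 ug/mL + SA donor / anti-rabbit acceptor beads 20 ug/mL each, 10 min; AlphaScreen read.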
HP1b chromo inh – blocks HP1-beta chromodomain binding to methylated histone tails | AlphaScreen HP1-beta / biotin-H3K9me3 peptide binding | P83916 | 390,000 tested, 0.56% active | Potency, µM (highest dose often 114 µM), for the others: at the top dose activity change, negative = inhibition, hits mostly inhibitors; note: nearly all actives have a fitted effect of over 70% in size
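HP1-beta protein (50 nM final) preincubated 30 min at room temperature with biotinylated H3(1-18)K9me3 peptide (50 nM) in PBS pH 7.4, 0.01% Tween-20, then compound added for 30 min. AlphaScreen streptavidin donor/nickel chelate acceptor beads (10 ug/mL final), 30 min dark, luminescence read.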
L3MBTL1 block – L3MBTL1 (human) inhibition; AID 485360; AlphaScreen L3MBTL1–H3K9me1 peptide binding; Potency, µM (titrated, usually from 57.1 µM), for the others: at the highest dose activity, negative = inhibition, most hits filed as inhibitors; 230,000 tested, 0.66% active; note: % is set by controls: 0 for no effect and ±100 for the full control effect; nearly all actives have a fitted effect of over 60% in size
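Read-out is AlphaScreen signal from streptavidin donor and nickel chelate acceptor beads (10 ug/mL final each) bridging L3MBTL1 (50 nM) and biotinylated K9-monomethylated H3(1-15) peptide (75 nM), after 30 min compound exposure at room temperature.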
The depositor's hits bear a star; ? = inconclusive; . = not tested or not shown; [ ] = remark or other dose. In the library only some 12% were active in any assay of this set; here they are far more common. Calls come from the whole dose curve; as a rule, active = well fitted curve in the direction sought with a large enough effect; inconclusive = small, poorly fitted or top-dose-only effect, or another doubt; inactive = no such curve, though single readings can be large; an effect the other way counts as inactive or inconclusive. Potency is the fitted concentration of half-maximal effect.

SMILES	JMJD2A Tudor	Sfp PPTase inh	BAZ2B block	G9a block	HP1b chromo inh	L3MBTL1 block
COc1cccc(C2=NN(C(=O)c3cccs3)C(O)(C(F)(F)F)C2)c1 (stereo unspecified)	-17%	45µM*	-2%	13%[59 µM]	40%	.
O=c1cc(-c2ccccc2)[nH]n1-c1nc2ccccc2[nH]1	56µM*	5%	28µM*	-53%	20%	?
Cc1ccc(-n2nc(C)cc2NC(=O)c2ccc(C)s2)cc1	7%	-4%	10%	79µM*	26%	.
O=C(NC(NC(=S)Nc1ccccc1C(=O)O)C(Cl)(Cl)Cl)c1cccc([N+](=O)[O-])c1 (stereo unspecified)	79µM*	-19%	-6%	?	-31%	-6%
S=c1[nH]nc2nnc3ccccc3n12	-19%	56µM*	?	3.2µM*	-5%	1%
COC(=O)c1cc(-c2ccccc2)sc1NC(=O)CN1C(=O)c2ccccc2C1=O	?	20µM*	-2%	10µM*	?	-4%
CCCCCn1c(=O)[nH]c2cc(C(=O)Nc3cc(OC)cc(OC)c3)ccc2c1=O	-13%	.	-1%	2%[59 µM]	18%	.
COC(=O)c1scc(C#N)c1N/N=C(\C#N)S(=O)(=O)c1ccc(Cl)cc1	?	25%	-37%	45µM*	-9%	.
Clc1ccccc1-c1nn2c(COc3ccccc3)nnc2s1	-3%	?	20%	?	-16%	.
Cc1cccc(N=Nc2c(C)nn(-c3ccccc3)c2N)c1C	25µM*	-7%	18µM*	10µM*	?	?
O=C(O)c1ccccc1NC(c1ccccc1)c1ccc2cccnc2c1O (stereo unspecified)	28µM*	.	.	.	25µM*	.
Cc1ccccc1C(=O)NCc1nc2cccnc2n1Cc1ccccc1	-6%	.	-2%	26%[59 µM]	28%[57 µM]	.
O=C(COc1cccc2ccccc12)Nc1cc(Cl)ccc1C(=O)O	-22%	27%	-3%	76%	7%	.
COc1cc(N=c2ssnc2Cl)c(OC)cc1Cl	25µM*	10µM*	28µM*	1.1µM*	11µM*	-10%
CC1(C)Cc2c(sc3ncn(N)c(=N)c23)CO1	-11%	-11%	-1%	14%[59 µM]	14%	4%
N#Cc1c(-c2ccco2)cc(-c2ccc(F)cc2)nc1N	-24%	28µM*	-11%	?	54%	.
O=S(=O)(Nc1ccc(Cl)cc1)c1ccc(N2CCOCC2)c(NC(=S)NCCN2CCOCC2)c1	79µM*	4µM*	?	4.5µM*	?	1%
CCOCCCn1c(=S)[nH]c2cc(C(=O)NCCOC)ccc2c1=O	40µM*	79µM*	?	?	43%	2%
Nc1nnc(SCC(=O)c2ccccc2)s1	-13%	13%	.	7%[59 µM]	16%	-6%
COc1ccc2cc1Oc1ccc(cc1)CC1c3c(cc4c(c3Oc3cc5c(cc3OC)CCN(C)C5C2)OCO4)CCN1C (stereo unspecified)	.	4%	.	-10%[2.33 µM]	.	.
Cc1ccc(Cl)cc1N1CCN(C(=O)c2ccc3c(c2)CCN3S(=O)(=O)c2ccccc2)CC1	-13%	.	-20%	-9%[59 µM]	26%	.
CCOC(=O)c1c(C)sc(-c2c(-c3ccc4c(c3)OCCO4)[nH]c3c2c(=O)n(C)c(=O)n3C)c1O	-7%	.	?	10%[59 µM]	63%	.
CCCn1c(=O)c2sccc2n2c(CCCC(=O)NCCOC)nnc12	-9%	.	-11%	-5%[59 µM]	21%	.
COc1ccc(CNC(=O)COC(=O)/C=C/c2ccco2)cc1	-9%	?	?	56µM*	2%	-24%
CCN(CC)CCCC(C)NC(=O)c1cccc(S(=O)(=O)N2CCc3ccccc32)c1 (stereo unspecified)	-28%	2%	-12%	45µM*	-16%	-4%
SMILES	JMJD2A Tudor	Sfp PPTase inh	BAZ2B block	G9a block	HP1b chromo inh	L3MBTL1 block
CCN(C(=O)CSc1nc(-c2ccccc2)no1)c1cccc(C)c1	92%	.	143%	8%[59 µM]	147%	.
N#Cc1c(Cl)nc(SCc2ccccc2)nc1-c1ccccc1	.	-60%	79µM*	.	.	-10%
COc1ccc(C2/C=C\CN(C(=O)C3CCCCC3)C(Cc3ccccc3)C(=O)N2Cc2ccc(F)cc2)cc1 (stereo unspecified)	-24%	3%	.	.	-10%	.
CCc1sc(C(=O)N(CCCOC)c2c(N)n(CC(C)C)c(=O)[nH]c2=O)cc1C	-7%	.	-5%	0.79µM*	30%	4%
Cc1ccc(CCN2CC(C(=O)NCCCN(C)Cc3ccccc3)CC2=O)cc1 (stereo unspecified)	-2%	-5%	0%	.	31%	6%
CC/C(=N/Nc1ccccc1)c1cnnc(-c2ccccc2)n1	-20%	-7%	11%	7.1µM*	1%	-23%
CCNC(=O)c1sc(=S)n(-c2ccc(C)cc2)c1N	-19%	56µM*	-30%	32µM*	?	.
COc1cccc(CN2CCSCC2)c1OC	20µM*	-18%	79µM*	.	?	-2%
CC(=O)C(C)Oc1ccc2c3c(c(=O)oc2c1)CCCCC3 (stereo unspecified)	-2%	71µM*	5%	-34%[12.7 µM]	33%	2%
COc1cc(C)ccc1OCCSc1nc2ccc(NC(C)=O)cc2s1	?	.	?	-8%[59 µM]	21%	.
Cc1ccccc1-c1nnc(C2CCN(S(=O)(=O)c3ccc(Cl)cc3)CC2)o1	1%	.	-6%	7.9µM*	39%	.
N#Cc1cccc(CS(=O)(=O)c2ccccc2)c1	.	-9%	.	.	.	.
O=C(NC1CC1)C1CC(=O)N(c2cccc(Cl)c2)C1 (stereo unspecified)	-3%	-7%	-38%	25µM*	43%	.
COc1ccc(N2CCN(C(=O)COC(=O)Cc3ccc(F)cc3)CC2)cc1	-28%	.	-38%	45µM*	12%	-1%
O=c1c2ccccc2nc(-c2ccco2)n1/N=C/c1ccccc1O	-21%	24%	1%	0%[59 µM]	31%	6%
CN(C)c1ccc(C(CN)c2c[nH]c3ccccc23)cc1 (stereo unspecified)	35µM*	50µM*	11µM*	32µM*	?	?
Oc1ccc(/C=N/N2CCN(Cc3ccccc3)CC2)cc1	-26%	11%	-11%	-3%[0.501 µM]	2%	4%[2.29 µM]
